# Source: PubChem BioAssay (National Center for Advancing Translational Sciences (NCATS))
# In the library only some 4.6% were active in any assay of this set; here they are far more common.
# TRHR ag – activates the human TRH receptor | activation, % at 2 µM | actives 0.18% (n = 360,000) | AID 493084 | TRHR cells, calcium flux fluo-8, FDSS agonist mode; further: 0% is about no effect
#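 TRHR-expressing cells, plated overnight in medium with 10% serum, were loaded with fluo-8 calcium dye at room temperature. After a 10 s baseline, library compound was pin-added and calcium release was recorded kinetically (ex 480/em 530) as agonist response.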
# D1 PAM – enhances dopamine response at the human D1 receptor; P21728; HEK293 TREx D1 cells, calcium flux, dopamine EC20 potentiation; potentiation, % at 10 µM; actives 0.036% (n = 360,000); AID 504651; in the data active means potentiation above about 30%; further: 0% is about no effect
# Target sequence (P21728 whole entry, looked up): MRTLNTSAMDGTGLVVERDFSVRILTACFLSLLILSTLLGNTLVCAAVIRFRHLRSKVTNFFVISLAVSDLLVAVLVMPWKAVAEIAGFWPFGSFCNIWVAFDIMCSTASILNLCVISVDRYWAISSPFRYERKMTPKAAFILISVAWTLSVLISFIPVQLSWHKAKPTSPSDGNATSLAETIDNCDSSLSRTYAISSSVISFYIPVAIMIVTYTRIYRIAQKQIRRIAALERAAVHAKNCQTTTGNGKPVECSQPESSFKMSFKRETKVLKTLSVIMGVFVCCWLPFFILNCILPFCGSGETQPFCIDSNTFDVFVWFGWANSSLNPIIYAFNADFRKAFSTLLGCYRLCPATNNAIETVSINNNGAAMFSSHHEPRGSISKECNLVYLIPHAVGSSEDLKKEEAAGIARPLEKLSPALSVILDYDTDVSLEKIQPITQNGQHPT
# D1 antagonist – blocks dopamine activation of the human D1 receptor; HEK293 TREx D1 cells, calcium flux, dopamine EC80; active compounds read low; activity change, negative = inhibition, % at 10 µM; actives 3.2% (n = 360,000); AID 504652; in the data active means activity change below about -30%; further: on the % scale 0 is the no-effect control and ±100 the full control effect
#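 Allosteric or orthosteric antagonism assessed as attenuation of the calcium response to EC80 dopamine, added 180 s after compound, in induced HEK293 Trex D1 cells loaded with no-wash calcium dye.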
# TRHR PAM – allosterically enhances the human TRH receptor | P34981 | TRHR cells, fluo-8 calcium fluorescence, EC20 TRH enhancement | enhancement, % at 2 µM | actives 0.66% (n = 360,000); in the data active means enhancement above about 30%; further: 0% is about no effect
#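 TRHR-expressing cells loaded with fluo-8 calcium dye were read kinetically (ex 480/em 530) during compound addition, then stimulated with an EC20 of TRH (10 nM final). Enhancement of the Gq-mediated intracellular calcium response was scored.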
# D1 ag – human D1 receptor agonism; P21728; activation, % at 2 µM; actives 1% (n = 360,000); AID 504660; HEK293 T-REx D1 cells, calcium flux, agonist mode; further: 0% is about no effect
#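 Tetracycline-induced HEK293 TREx D1 cells, force-coupled to calcium signalling, were dye-loaded with a no-wash calcium kit. Compound was pin-added after a 10 s baseline. Fluorescence was read kinetically at 1 cycle/s for 180 s, with calcium rises flagged as agonism.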
# Numbers without * were called inactive; nt = no result shown; ! = not confirmed by another sample. Unless noted, no stated cut-off is given here; in the data, active means activation above about 30%; inactive means the rest.
SMILES,TRHR ag,D1 PAM,D1 antagonist,TRHR PAM,D1 ag
CCN(Cc1nc(-c2ccc(OC)c(OC)c2)no1)S(=O)(=O)c1ccc(OC)cc1,0,2,-34*,-4,1
S=C(NCC1CCCO1)Nc1ccc(Nc2ccccc2)cc1 (stereo not given),0,-8,-34*,3,12
O=C(Cc1nnc(-c2cc3ccccc3[nH]2)s1)Nc1cc(C(F)(F)F)ccc1Cl,1,1,-34*!,16,3
CCOC(=O)C1=C(COC(=O)c2cc(OC)c(OC)cc2[N+](=O)[O-])NC(=O)NC1C (stereo not given),0,-2,-11,4,2
CCOc1ccc(C(=O)Cn2c(=O)n3nc(CCn4nc(C)cc4C)nc3c3cc(OC)c(OC)cc32)cc1,0,1,-13,13,-1
COc1ccc(Cl)cc1NC(=O)CCS(=O)(=O)c1nc(-c2cccs2)cc(C(F)(F)F)n1,1,0,-35*,-11,5
Cc1ccc(NC(=O)c2c(F)cccc2Cl)cc1NS(C)(=O)=O,0,-1,-3,38*,3
CCOc1ccccc1-c1nnc(CS(=O)(=O)c2ccccc2)o1,0,3,4,-5,3
Cc1cnc(C(=O)OCC(=O)Nc2cccc(S(=O)(=O)N3CCCCC3)c2)cn1,2,3,-1,2,3
CCC(C)(C)c1ccc(OCCCC[n+]2ccccc2)c(C(C)(C)CC)c1,-1,-11,-3,0,166*
C=CCOC(=O)Nc1snnc1C,0,3,10,-6,1
NC(=O)CCN1CCN(CCOC2Cc3cc(Cl)ccc3Sc3ccccc32)CC1 (stereo not given),0,-9,-10,-11,10
CCCCNC(=O)c1sc2ncccc2c1-n1cccc1,0,-2,-3,4,0
CCSC1=N/C(=C\c2cccnc2)C(=O)N1c1ccccc1,0,-18,-68*,8,1
Cc1nnsc1NC(=O)OCc1ccc(C(C)(C)C)cc1,0,-2,-32*,-6,8
CSc1ccc(S(=O)(=O)NC(C)c2ccccc2)cc1 (stereo not given),0,4,-14,-3,-1
CCOC(=O)c1c(C)oc2nc(C)nc(NCCc3ccc(SC)cc3)c12,0,-6,-32*,12,5
COc1ccc(S(=O)(=O)N(C)C)cc1NC(=O)CN1CCN(C(=O)C2CC2)CC1,1,-3,-2,7,3
CCOc1ccc2nc(NC(=O)C(CC)Sc3nc(C)cc(=O)[nH]3)sc2c1 (stereo not given),-1,-4,-42*,0,0
O=C(CCCCn1c(=O)c2ccccc2n(CC(=O)Nc2cccc(F)c2)c1=O)NCc1ccccc1Cl,0,0,-19,-8,33*
C/C(=N\OCC(=O)Nc1ccc2c(c1)OCCO2)c1ccc2c(c1)OCCO2,-1,0,19,-4,2
COc1ccc(-c2ccc(CNc3ccc4[nH]c(=O)[nH]c4c3)o2)cc1Cl,-1,-2,-52*,5,7
Cc1ccc(S(=O)(=O)NCCN=Cc2ccc(N(C)C)cc2)cc1,1,4,-20,-33,1
Cc1occc1C(=O)Nc1cccc(C(=O)NCc2ccccc2)c1,0,-16,-40*,1,6
CC(=O)Nc1ccc(NC(=O)CSc2nnc(NC(=O)Cc3ccc(F)cc3)s2)cc1,0,-20,-53*,-19,1
SMILES,TRHR ag,D1 PAM,D1 antagonist,TRHR PAM,D1 ag
CCOc1ccccc1NC(=O)Cn1c(=O)n(CCCC(=O)NCc2ccc(C)cc2)c(=O)c2ccccc21,-1,4,9,-3,4
Cc1ccc(OCC(=O)Nc2ccc3[nH]c(=O)sc3c2)cc1,-1,-3,-27,21,10
Cc1ccc(Nc2nnc(-c3ccc4c(c3)OCO4)o2)c(C)c1,-1,8,20,-1,-1
Cc1cc(C)n(-c2nc3nonc3nc2Nc2cccc(C)c2C)n1,0,-1,-32*,9,2
Cc1cccn2c(=O)c3cc(C(=O)NCCc4ccccc4)c(=N)n(CCCn4ccnc4)c3nc12,0,10,-21,-7,2
COc1ccc(-c2nnc(SCC(=O)Nc3ccc(C)cc3)n2C)cc1,0,0,-90*,-1,0
CSc1ccc(COC(=O)CCS(=O)(=O)c2ccc(C)cc2)cc1,-1,-7,-3,-1,3
O=C(C[n+]1cc(-c2ccc(Cl)cc2)n2c1CCC2)N1c2ccccc2Sc2ccccc21,0,-2,-3,-6,9
COc1ccc(C2CC(c3ccc4ccccc4c3)=NN2C(=O)CN2C(=O)CCC2=O)cc1 (stereo not given),0,0,-30*,3,9
CCCCn1c(N)c(N(CC)C(=O)c2ccc(Cl)c([N+](=O)[O-])c2)c(=O)[nH]c1=O,-2,-3,1,1,4
CC(C)c1c(C(=O)N/N=C/c2ccc(C(F)(F)F)cc2)nnn1-c1nonc1N,-1,9,8,1,253*
COc1ccc(CNS(=O)(=O)c2ccc3c(c2)CC(C)N3C(=O)C2CC2)cc1 (stereo not given),-1,-6,-25,-2,10
COC1C(C)=C(C)C(=O)N1Cc1ccccc1 (stereo not given),1,-1,5,1,4
CCCCC(CC)CNC(=O)c1cccs1 (stereo not given),0,-2,-62*,2,-1
CC1=CC(=O)C=C(C)C1=NOS(=O)(=O)c1ccccc1,0,-6,-21,-8,13
COc1ccccc1/C=C/C(=O)NCC(=O)N/N=C(/C)c1ccco1,1,-6,5,7,3
CC1=NN(C(=O)c2ccc(Cn3cc([N+](=O)[O-])cn3)cc2)C(O)(C(F)(F)F)C1 (stereo not given),3,-7,7,-8,42*
Cc1cccc(CSc2nnc(CCCCCN)o2)c1,3,-6,5,-2,5
O=C(Cc1ccccc1)Nc1ccc(Br)c(Cl)c1,-1,-11,-55*,3,22
COc1ccc(CNC(=O)c2cc(-c3cccs3)nc3ccccc23)c(OC)c1,-2,-1,-46*,6,4
OCCN1CCN(CC/C=C2/c3ccccc3Sc3ccc(Cl)cc32)CC1,-1,-5,-100*,0,27
Cc1ccc(N2CCN(S(=O)(=O)c3cc(C(=O)Nc4cc(Cl)cc(Cl)c4)ccc3F)CC2C)cc1 (stereo not given),0,1,6,1,-3
COc1ccccc1CNc1nc2ccccc2n1CCN1CCCCC1,0,5,-35*,-7,11
COc1ccc(NS(=O)(=O)c2cccc(C(=O)N(C)CC(=O)Nc3ccc(C)cc3)c2)cc1,0,-4,0,0,0
c1ccc(Cc2nnc3sc(-c4ccncc4)nn23)cc1,0,3,-33*,6,2
